Data published in PubChem BioAssay (NCI).
The panel holds about 83,000 compounds, 20% with a hit somewhere; the sample as a whole holds those more often.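 Interpretation: 100, growth as untreated; towards 0, rising growth inhibition; 0, no net growth; 0 to -100, cell death. Compounds scoring below 10 were considered active.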 Unmarked numbers belong to inactive results. Activity calls are given as the source filed them.

What follows are compounds tested on SW-620 colon (assay: NCI-60 one-dose screen, 48 h (100 = growth as untreated, 0 = no growth, -100 = all killed)). Settings: 10 µM unless noted.
With `CCN(CC)CCCN1C(=O)c2c(c(C)c3c(oc4ccc(O)cc43)c2C)C1=O` the growth was -37% (active). For `O=C(Nc1ccccc1N1CCCC1=O)c1oc2ccc(F)cc2c1-c1cnn(-c2ccccc2)c1`, the growth was 75.4% [50 µM]. `O=C(C1CCCCC1)[C@@H]1[C@]2(C(=O)NC3CCCCC32)[C@@H]2CCCN2[C@@]12C(=O)NC1CCC(Cl)CC12` (some centres undefined) was tested, and the growth was -89.6% [100 µM] (active). `C=C(C)[C@@H]1CC[C@]2(COC(C)=O)CC[C@]3(C)[C@H](CC[C@@H]4[C@@]5(C)CCCN(C(C)=O)C(C)(C)[C@@H]5CC[C@]43C)[C@@H]12` was tested, and the growth was -53.9% (active).

The compounds below were run on MCF7 breast in the same assay as above. Settings: 10 µM unless noted.
`Cc1ncc(C(=O)Nc2ccc(CN3CCN(C)CC3)c(C(F)(F)F)c2)cc1C#Cc1cnc(N)c2ncccc12` was tested, and the growth was -58.6% (active). Compound `COc1ccc(C(=O)N2c3ccccc3Sc3ccccc32)c(C(F)(F)F)c1` has a growth of 17%. In the case of `Cc1ccc(Cl)cc1NC(=O)c1sc2nc3c(cc2c1N)C(=O)CCC3`, the growth is reported as 35.6%. For `Oc1c(CN2CCCC2)cc(CSCc2ccccc2)c2cccnc12`, the growth was 8.46% (active). `CCOC(=O)CC1CSC(Nc2ccccc2)=N1` (centres undefined) showed a growth of 89.7%. `C#CCNC(=O)[C@]1(C)CCC[C@@]2(C)[C@H]1CC=C1C=C(C(C)C)CC[C@@H]12` gave a growth of 85.6%. `CCCCNC(=O)Oc1ccc(/C(=C(/C)Cc2ccc(OC)cc2)c2ccc(OCCN3CCCCC3)cc2)cc1` was tested, and the growth was 26.9%. `COc1cccc(/C=C/C(=O)c2cc3c(N)c(C(=O)Nc4cccc5ccccc45)sc3nc2C)c1` gave a growth of 13.4%. `COc1cc2c(cc1OCCCCN1CCN(C(=S)SCCC(C#N)(c3ccccc3)c3ccccc3)CC1)N=C[C@@H]1CCCN1C2=O` was tested, and the growth was -93.4% (active). For `CN1C(=O)/C(=C/c2ccc(C(=O)Nc3ncc(Cc4cccc(Cl)c4)s3)cc2)SC1=S`, the growth was 46%. With `Cc1ccc(C(=O)c2ccc(CC(=O)NN3C(=O)c4ccccc4C3=O)n2C)cc1` the growth was 91.4%. For `Cn1c(=O)c2[nH]c(SCC(=O)Nc3ccc(C(=O)/C=C/c4ccccc4Cl)cc3)nc2n(C)c1=O`, the growth was 69.4%. Work on `Nc1[nH]c(=S)nc2oc(-c3ccccc3)c(-c3ccccc3)c12` yielded a growth of 96.6%. `O=S(=O)(Oc1ccc(Br)cc1)c1ccc(Cl)cc1` gave a growth of 91.7%. For `COC(=O)N1CC(Oc2ccccn2)C2CC1c1ccccc1O2` (centres undefined), the growth was 102%. `COc1ccc(/C(C)=C(\c2ccc(Cl)cc2)c2ccc(OCCN3CCCCC3)cc2)cc1` showed a growth of 20.3%. In the case of `Cc1ccc2nc(-c3ccc(C(=O)NNC(=S)Nc4ccccc4)cc3)[nH]c2c1`, the growth is reported as 79.5%. Compound `O=S(=O)(NCCCNc1nccc(-c2c(-c3cccc(F)c3)nc3occn23)n1)c1ccc(F)cc1` has a growth of 60.1%. Work on `Cc1nc2sc(C(=O)Nc3cccc(Br)c3C)c(N)c2cc1C(O)c1ccccc1` (centres undefined) yielded a growth of 10.9%. For `CC1(C)N=C(N)N=C(N)N1c1ccc(CCCCc2ccccc2)c(Cl)c1`, the growth was 1.84% (active). `CCCCNC(=O)c1cc([N+](=O)[O-])cc(C2CCCCC2)c1O` showed a growth of 39.3%. In the case of `O=C(CCCCCNC(=O)c1cc(=O)c(O)co1)Nc1ccccc1`, the growth is reported as 88.6%. With `CCOC(=O)c1c(C)nc2ccccc2c1/C=C/c1ccccc1` the growth was 65.5%. With `COc1cccc(-c2cc(-c3cccc(Cl)c3)c(C#N)c(=O)[nH]2)c1` the growth was 55.5%. With `CN(CCCNC(=O)CCOCCOCCOCCNC(=O)Cc1ccc2ccc3cccc4ccc1c2c34)CCCNc1cc(-c2ccc3ccccc3c2)nc2ccccc12` the growth was -82.3% (active). Compound `Cc1ccc2nc(/C(C#N)=C(/CCCO)NC(Cc3ccccc3)C(=O)OCc3ccccc3)[nH]c(=O)c2c1` (centres undefined) has a growth of 99.8%. `NS(=O)(=O)c1ccc(-c2cc(-c3nnc(SCC(=O)Nc4ccc(C(=O)/C=C/c5ccc(Cl)cc5)cc4)n3-c3ccccc3)c3ccccc3n2)cc1` showed a growth of 70.6%. For `COC(=O)c1cc(Br)ccc1O`, the growth was 99.2%. In the case of `COc1ccc(-c2cc(-c3ccccc3)nc(N3CCN(CCNc4ccnc5cc(Cl)ccc45)CC3)n2)cc1`, the growth is reported as -84.8% (active). `CCCCNC(=O)Oc1ccc(/C(=C(/C)Cc2ccc(OC)cc2)c2ccc(OCCN3CCCCCC3)cc2)cc1` gave a growth of 27.3%. `O=C(N=Nc1c(O)[nH]c2ccccc12)Nc1ccc(F)cc1` showed a growth of 71.3%. Compound `O=[N+]([O-])c1ccc(-c2cn3nc(-c4c[nH]c5ccccc45)sc3n2)cc1` has a growth of 79.5%. For `CN(C)c1ccc(/C=C(\C#N)c2cc3ccccc3[nH]2)cc1`, the growth was 19.9%. With `CC(=O)/C(=C/c1ccc([N+](=O)[O-])cc1)C(=O)c1ccccc1` the growth was 29.2%. `CCOC(=O)c1nn(CC(O)c2ccccc2)c(NC(=O)Nc2cccc(F)c2)c1C` (centres undefined) gave a growth of 91.3%. `CO[C@H](C(=O)[C@@H](O)[C@@H](C)O)[C@@H]1Cc2cc3cc(O[C@H]4C[C@@H](O[C@H]5C[C@@H](O)[C@H](O)C(C)O5)[C@H](O)C(C)(O)O4)cc(O)c3c(O)c2C(=O)[C@H]1O[C@H]1C[C@@H](O[C@H]2C[C@@H](O[C@H]3C[C@@H](OC)[C@H](O)C(C)O3)[C@@H](O)C(C)O2)[C@H](O)C(C)O1` (some centres undefined) was tested, and the growth was 6.89% (active). `CCN(CC)CCCN1C(=O)c2c(c(C)c3c(oc4ccc(O)cc43)c2C)C1=O` gave a growth of 65.8%. For `O=C(Nc1ccccc1N1CCCC1=O)c1oc2ccc(F)cc2c1-c1cnn(-c2ccccc2)c1`, the growth was 43.8% [50 µM]. In the case of `O=C(C1CCCCC1)[C@@H]1[C@]2(C(=O)NC3CCCCC32)[C@@H]2CCCN2[C@@]12C(=O)NC1CCC(Cl)CC12` (some centres undefined), the growth is reported as -51.4% [100 µM] (active). `C=C(C)[C@@H]1CC[C@]2(COC(C)=O)CC[C@]3(C)[C@H](CC[C@@H]4[C@@]5(C)CCCN(C(C)=O)C(C)(C)[C@@H]5CC[C@]43C)[C@@H]12` gave a growth of 19.7%.
